Laboratory results: PubChem BioAssay (EPA / NIEHS)
A structure can be active in one record and inactive in another. Calls of active or inactive are those of the source. Rule for the calls: active = hit-call score of the fitted dose curve at least 0.9, where 1 is the maximum; inactive = score below 0.9.

Experiments:
[1] = molecular target: Transcription factor E2F1 (Homo sapiens) (UniProt Q01094); test: ATG_E2F_CIS: Attagene CIS-FACTORIAL HepG2 Assay for human E2F Transcription Factor 1 (AID 2282935); details: HepG2 Attagene cis-reporter, E2F reporter RNA transcripts; actives raise or lower the signal
Chain of Transcription factor E2F1 (Homo sapiens) (Q01094 whole entry, looked up): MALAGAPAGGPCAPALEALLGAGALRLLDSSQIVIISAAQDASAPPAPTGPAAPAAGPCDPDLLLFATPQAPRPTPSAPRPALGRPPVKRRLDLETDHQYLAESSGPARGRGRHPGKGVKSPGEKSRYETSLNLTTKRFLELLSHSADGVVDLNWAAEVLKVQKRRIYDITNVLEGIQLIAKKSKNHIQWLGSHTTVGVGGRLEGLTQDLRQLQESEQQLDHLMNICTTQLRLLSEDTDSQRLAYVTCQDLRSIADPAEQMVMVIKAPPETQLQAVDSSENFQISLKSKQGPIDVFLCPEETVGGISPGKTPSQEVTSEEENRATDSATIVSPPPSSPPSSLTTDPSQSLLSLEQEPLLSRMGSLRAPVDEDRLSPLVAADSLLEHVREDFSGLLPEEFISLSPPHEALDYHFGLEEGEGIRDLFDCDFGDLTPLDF
In short: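 Fluorescent RT-PCR products, digested with HpaI for 2 h at 37 C, are separated by capillary electrophoresis. Source RNA comes from transfected HepG2 cultures treated for 24 h.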

[2] = ATG_E_Box_CIS: Attagene CIS-FACTORIAL HepG2 Assay for human Enhancer Box (E-box) (AID 2282936); details: HepG2 E-box cis-reporter transcription, actives raise or lower the signal
In short: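 Fluorescent reporter fragments separated by capillary electrophoresis gave the signal; mRNA came from HepG2 cells transfected with cis-element reporters and treated 24 h. Curves fitted bidirectionally relative to DMSO controls.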

[3] = ATG_M_61_CIS: Attagene CIS-FACTORIAL HepG2 Assay for M61 Transcription Factor (Internal Marker) (AID 2282937); details: HepG2 Attagene CIS-FACTORIAL M61 internal marker reporter; actives raise or lower the signal
In short: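 Cells were transfected with reporter units under cis-regulatory promoters, treated with chemicals for 24 h, then lysed for RNA. Reporter transcripts were quantified by RT-PCR and capillary electrophoresis, and activity was fitted bidirectionally against DMSO.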

[4] = ATG_EGR_CIS: Attagene CIS-FACTORIAL HepG2 Assay for human Early Growth Response 1 (EGR1) (AID 2282938); details: HepG2 Attagene CIS-FACTORIAL EGR reporter mRNA; actives raise or lower the signal
In short: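 Endogenous TF activity in HepG2 liver cells was gauged through cis-promoter reporter constructs transiently transfected. After 24 h dosing, reporter mRNA was quantified by RT-PCR and capillary electrophoresis, and curves fitted in both directions versus DMSO.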

[5] = ATG_M_19_CIS: Attagene CIS-FACTORIAL HepG2 Assay for M19 Transcription Factor (Internal Marker) (AID 2282939); details: HepG2 Attagene CIS-FACTORIAL M19 internal marker reporter; actives raise or lower the signal
In short: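 HepG2 cells transiently transfected with cis-regulated multiple reporter transcription units were dosed for 24 h; reporter mRNA was quantified by RT-PCR, 6-FAM primer-extension labelling, HpaI digestion and capillary electrophoresis, with bidirectional fitting against DMSO baseline.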

[6] = ATG_ERE_CIS: Attagene CIS-FACTORIAL HepG2 Assay for Estrogen Response Element (ERE) (AID 2282940); details: HepG2 ERE cis-reporter, Attagene RNA transcript; actives raise or lower the signal
In short: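 HepG2 cells transiently transfected with cis-promoter-driven multiplexed reporter transcription units report endogenous TF activity. After 24 h compound exposure, reporter mRNA is quantified by RT-PCR with capillary electrophoresis fluorescence; bidirectional fitting versus DMSO baseline.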

[7] = ATG_Ets_CIS: Attagene CIS-FACTORIAL HepG2 Assay for human Erythroblast Transformation Specific (ETS) (AID 2282941); details: HepG2 ETS cis-reporter transcription, actives raise or lower the signal
In short: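 Endogenous transcription factor activity read as reporter mRNA via RT-PCR and capillary electrophoresis, with gain or loss fitted bidirectionally against DMSO. Human HepG2 liver cells, transiently transfected CIS reporter constructs, 24 h exposure.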

[8] = molecular target: Hepatocyte nuclear factor 3-beta (Homo sapiens) (UniProt Q9Y261); test: ATG_FoxA2_CIS: Attagene CIS-FACTORIAL HepG2 Assay for human Forkhead box A2 (FOXA2) (AID 2282942); details: HepG2 cis-reporter transcription factor activity, 24 h; actives raise or lower the signal
Chain of Hepatocyte nuclear factor 3-beta (Homo sapiens) (Q9Y261 whole entry, looked up): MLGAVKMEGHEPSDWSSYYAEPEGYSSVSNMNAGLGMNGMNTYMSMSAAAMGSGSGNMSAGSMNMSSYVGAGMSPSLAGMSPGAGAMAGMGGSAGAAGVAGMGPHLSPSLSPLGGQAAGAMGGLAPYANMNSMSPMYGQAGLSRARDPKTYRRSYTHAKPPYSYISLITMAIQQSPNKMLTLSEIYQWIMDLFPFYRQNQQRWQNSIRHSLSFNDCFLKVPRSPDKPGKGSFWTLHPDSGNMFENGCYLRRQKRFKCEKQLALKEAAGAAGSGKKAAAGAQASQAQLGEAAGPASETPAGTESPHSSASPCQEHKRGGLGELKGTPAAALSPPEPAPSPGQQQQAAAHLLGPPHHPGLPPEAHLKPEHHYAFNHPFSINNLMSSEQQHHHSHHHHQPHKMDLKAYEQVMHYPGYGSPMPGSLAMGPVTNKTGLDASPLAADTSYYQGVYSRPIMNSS
In short: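 Endogenous transcription factor activity was read in HepG2 cells carrying transiently transfected cis-promoter reporter units. After 24 h dosing, reporter mRNA was quantified by RT-PCR and capillary electrophoresis, and values fitted bidirectionally versus DMSO.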

[9] = ATG_FoxO_CIS: Attagene CIS-FACTORIAL HepG2 Assay for human Forkhead box O (FoxO) (AID 2282943); details: HepG2 Attagene cis-reporter, FoxO element, mRNA; actives raise or lower the signal
In short: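 HepG2, transient MRTU transfection (cis element, endogenous TFs). Dose 24 h. TriZol RNA → oligo(dT) RT → PCR → 6-FAM primer extension → HpaI cut → CE. Gain/loss vs DMSO.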

[10] = ATG_GATA_CIS: Attagene CIS-FACTORIAL HepG2 Assay for human GATA Binding Protein (AID 2282944); details: HepG2 GATA cis-element reporter, Attagene multiplex mRNA; actives raise or lower the signal
In short: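 HepG2 cells transiently transfected with multiplexed cis-element reporter units reflecting endogenous transcription factor activity; reporter mRNA measured after 24 h dosing by RT-PCR, 6-FAM labeling, HpaI digestion and capillary electrophoresis. Bidirectional fitting versus DMSO baseline.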

[11] = ATG_GLI_CIS: Attagene CIS-FACTORIAL HepG2 Assay for human Zinc Finger Protein GLI1 (AID 2282945); details: HepG2, Attagene cis-factorial reporter mRNA, GLI element; actives raise or lower the signal
In short: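 Bidirectional curve fits relative to DMSO, using reporter mRNA levels from RT-PCR plus capillary electrophoresis. Cells were HepG2 transiently carrying cis-regulated reporter constructs, harvested 24 h after dosing.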

[12] = molecular target: Bile acid receptor (Homo sapiens) (UniProt Q96RI1); test: ATG_IR1_CIS: Attagene CIS-FACTORIAL HepG2 Assay for human Nuclear Receptor Subfamily 1 Group H Member 4 (NR1H4), IR1 submotif (AID 2282946); details: IR1 reporter transcription, actives raise or lower the signal
Chain of Bile acid receptor (Homo sapiens) (Q96RI1 whole entry, looked up): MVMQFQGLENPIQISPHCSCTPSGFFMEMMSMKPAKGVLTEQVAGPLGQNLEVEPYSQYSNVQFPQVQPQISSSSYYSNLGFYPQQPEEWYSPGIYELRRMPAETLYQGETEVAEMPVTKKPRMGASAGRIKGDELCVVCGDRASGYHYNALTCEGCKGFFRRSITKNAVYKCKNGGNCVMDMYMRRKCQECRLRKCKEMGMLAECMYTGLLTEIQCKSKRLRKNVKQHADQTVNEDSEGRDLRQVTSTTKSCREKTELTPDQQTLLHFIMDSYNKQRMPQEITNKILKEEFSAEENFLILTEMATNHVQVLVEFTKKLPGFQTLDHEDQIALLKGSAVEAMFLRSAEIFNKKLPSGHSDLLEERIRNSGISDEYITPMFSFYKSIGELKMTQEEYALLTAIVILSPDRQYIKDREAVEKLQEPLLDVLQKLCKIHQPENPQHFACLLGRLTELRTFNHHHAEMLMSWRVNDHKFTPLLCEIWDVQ
In short: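 HepG2 cells transiently transfected with multiplexed cis-element reporter units read endogenous transcription factor activity. After 24 h compound exposure, reporter mRNA was quantified by RT-PCR, fluorescent labelling, HpaI digestion and capillary electrophoresis; bidirectional fitting versus DMSO baseline.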

[13] = ATG_ISRE_CIS: Attagene CIS-FACTORIAL HepG2 Assay for human Interferon Regulatory Factor 1 (IRF1) binding to an Interferon-Stimulated Response Element (ISRE) (AID 2282948); details: HepG2 ISRE cis-reporter (Attagene), mRNA transcription readout; actives raise or lower the signal
In short: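 Endogenous transcription factor activity read as reporter transcript abundance via RT-PCR and capillary electrophoresis. HepG2 cells transiently transfected, 24 h chemical exposure. Gain or loss fitted against DMSO baseline.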

[14] = ATG_M_32_CIS: Attagene CIS-FACTORIAL HepG2 Assay for M32 Transcription Factor (Internal Marker) (AID 2282949); details: HepG2 Attagene cis-factorial M32 reporter, mRNA; actives raise or lower the signal;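 note: background control marker of the multiplexed CIS panel rather than a real target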
In short: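 Using DMSO as baseline, bidirectional curve fits were applied to reporter mRNA signals. These came from transiently transfected HepG2 cells exposed for 24 h, with RNA analysed by RT-PCR, FAM primer extension, HpaI digestion and CE.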

[15] = ATG_M_06_CIS: Attagene CIS-FACTORIAL HepG2 Assay for M06 Transcription Factor (Internal Marker) (AID 2282950); details: HepG2 Attagene CIS-FACTORIAL M06 internal marker reporter; actives raise or lower the signal
In short: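 HepG2 cells transiently transfected with cis-regulated multiple reporter transcription units were exposed to chemical for 24 h; reporter mRNA was quantified by RT-PCR, 6-FAM primer labelling, HpaI digestion and capillary electrophoresis, fitted bidirectionally against DMSO.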

[16] = molecular target: Hypoxia-inducible factor 1-alpha (Homo sapiens) (UniProt Q16665); test: ATG_HIF1a_CIS: Attagene CIS-FACTORIAL HepG2 Assay for human Hypoxia Inducible Factor 1 (HIF1A) (AID 2282951); details: HepG2 Attagene cis-factorial HIF1a reporter transcription; actives raise or lower the signal
Chain of Hypoxia-inducible factor 1-alpha (Homo sapiens) (Q16665 whole entry, looked up): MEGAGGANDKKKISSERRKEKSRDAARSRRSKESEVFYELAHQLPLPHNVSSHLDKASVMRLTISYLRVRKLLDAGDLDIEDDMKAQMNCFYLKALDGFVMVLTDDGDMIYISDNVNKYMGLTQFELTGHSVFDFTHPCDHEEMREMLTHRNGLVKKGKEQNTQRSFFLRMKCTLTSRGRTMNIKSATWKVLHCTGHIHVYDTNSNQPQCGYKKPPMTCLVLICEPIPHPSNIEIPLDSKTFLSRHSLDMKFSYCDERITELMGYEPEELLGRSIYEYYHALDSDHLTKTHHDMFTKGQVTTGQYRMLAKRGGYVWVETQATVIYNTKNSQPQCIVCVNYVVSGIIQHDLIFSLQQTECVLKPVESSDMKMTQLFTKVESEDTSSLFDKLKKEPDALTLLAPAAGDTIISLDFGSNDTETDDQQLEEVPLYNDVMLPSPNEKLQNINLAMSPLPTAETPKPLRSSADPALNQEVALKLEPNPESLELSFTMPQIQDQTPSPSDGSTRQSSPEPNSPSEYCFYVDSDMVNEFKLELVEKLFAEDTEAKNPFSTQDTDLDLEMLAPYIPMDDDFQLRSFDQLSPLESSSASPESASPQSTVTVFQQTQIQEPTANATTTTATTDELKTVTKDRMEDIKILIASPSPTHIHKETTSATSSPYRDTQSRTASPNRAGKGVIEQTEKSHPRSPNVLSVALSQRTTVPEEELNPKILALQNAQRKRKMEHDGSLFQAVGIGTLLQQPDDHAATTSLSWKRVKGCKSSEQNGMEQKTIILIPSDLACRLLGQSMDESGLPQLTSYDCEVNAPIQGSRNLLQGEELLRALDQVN
In short: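 Measures endogenous transcription-factor activity through cis-regulated reporter mRNA in HepG2. Cells dosed 24 h; transcripts quantified by RT-PCR with 6-FAM-labelled products separated by capillary electrophoresis; DMSO serves as negative control.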

[17] = molecular target: Hepatocyte nuclear factor 6 (Homo sapiens) (UniProt Q9UBC0); test: ATG_HNF6_CIS: Attagene CIS-FACTORIAL HepG2 Assay for human Hepatocyte Nuclear Factor 6 (HNF6) (AID 2282952); details: HepG2 Attagene cis-factorial HNF6 reporter transcription; actives raise or lower the signal
Chain of Hepatocyte nuclear factor 6 (Homo sapiens) (Q9UBC0 whole entry, looked up): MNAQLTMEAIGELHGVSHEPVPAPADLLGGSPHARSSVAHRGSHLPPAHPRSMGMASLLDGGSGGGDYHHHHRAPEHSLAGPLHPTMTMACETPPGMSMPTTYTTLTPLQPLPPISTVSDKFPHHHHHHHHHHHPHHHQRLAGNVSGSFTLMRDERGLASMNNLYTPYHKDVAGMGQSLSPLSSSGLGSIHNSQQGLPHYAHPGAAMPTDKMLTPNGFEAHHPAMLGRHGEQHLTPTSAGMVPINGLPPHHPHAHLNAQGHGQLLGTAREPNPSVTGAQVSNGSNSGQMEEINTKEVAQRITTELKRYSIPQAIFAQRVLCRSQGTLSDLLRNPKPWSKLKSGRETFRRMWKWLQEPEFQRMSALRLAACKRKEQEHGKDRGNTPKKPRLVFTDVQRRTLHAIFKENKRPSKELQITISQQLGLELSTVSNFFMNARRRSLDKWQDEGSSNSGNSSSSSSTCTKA
In short: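 Endogenous factor activity read in transiently transfected HepG2 via promoter-regulated reporter transcripts. RNA harvested 24 h post-dosing, reverse-transcribed, PCR-amplified, FAM-labelled, HpaI-digested and resolved by capillary electrophoresis; fitted in both directions against DMSO.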

[18] = molecular target: Heat shock factor protein 1 (Homo sapiens) (UniProt Q00613); test: ATG_HSE_CIS: Attagene CIS-FACTORIAL HepG2 Assay for human Heat Shock Transcription Factor 1 (HSE) (AID 2282953); details: HepG2 HSE cis-reporter, Attagene RNA transcription; actives raise or lower the signal
Chain of Heat shock factor protein 1 (Homo sapiens) (Q00613 whole entry, looked up): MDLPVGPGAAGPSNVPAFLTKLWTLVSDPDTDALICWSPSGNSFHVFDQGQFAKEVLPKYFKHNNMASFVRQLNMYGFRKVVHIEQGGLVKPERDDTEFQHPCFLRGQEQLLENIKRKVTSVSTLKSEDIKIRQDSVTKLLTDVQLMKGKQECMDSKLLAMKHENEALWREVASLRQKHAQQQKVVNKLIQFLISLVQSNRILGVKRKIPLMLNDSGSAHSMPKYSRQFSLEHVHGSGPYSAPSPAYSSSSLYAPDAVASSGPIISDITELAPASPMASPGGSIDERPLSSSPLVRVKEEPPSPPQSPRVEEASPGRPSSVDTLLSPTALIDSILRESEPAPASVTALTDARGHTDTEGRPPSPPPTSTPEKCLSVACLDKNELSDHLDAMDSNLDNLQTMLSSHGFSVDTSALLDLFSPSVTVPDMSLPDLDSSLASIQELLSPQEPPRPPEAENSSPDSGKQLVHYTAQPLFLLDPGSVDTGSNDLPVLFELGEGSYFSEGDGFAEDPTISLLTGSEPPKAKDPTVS
In short: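 HepG2 cells transiently transfected with multiple reporter transcription units under cis-regulatory promoter control, measuring endogenous transcription factor activity. After 24 h chemical exposure, reporter mRNA quantified by RT-PCR, fluorescent labelling, HpaI digestion and capillary electrophoresis; bidirectional fit versus DMSO.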

[19] = ATG_MRE_CIS: Attagene CIS-FACTORIAL HepG2 Assay for human Metal Responsive Element (MRE) (AID 2282954); details: HepG2 MRE cis-reporter transcription, Attagene multiplex; actives raise or lower the signal
In short: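 Multiplexed cis-reporter assay in human HepG2 liver cells, 24 h incubation with test chemical. Reporter transcripts measured by RT-PCR and capillary electrophoresis; values from bidirectional curve fitting versus DMSO.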

[20] = ATG_GRE_CIS: Attagene CIS-FACTORIAL HepG2 Assay for human Glucocorticoid Response Elements (GRE) (AID 2282947); details: HepG2 GRE cis-reporter, Attagene multiplex mRNA; actives raise or lower the signal
In short: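 Multiplexed cis-reporter mRNA induction, HepG2, 24 h post-dose. RT-PCR, FAM-labelled, HpaI-digested amplicons by CE. Bidirectional fit vs DMSO.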

Measured: AC50

O[Si](c1ccccc1)(c1ccccc1)c1ccccc1
active: [2] 15.8 µM | [6] 12.8 µM | [11] 134 µM | [12] 10.2 µM | [19] 33.3 µM
not listed: [20]
inactive: all other assays above

Oc1ccc(Nc2ccccc2)cc1
active: [2] 100 µM | [6] 8.42 µM | [18] 168 µM | [19] 61.1 µM
inactive: all other assays above

C=CC(F)(F)C(F)(F)C(F)(F)C(F)(F)C(F)(F)C(F)(F)C(F)(F)C(F)(F)F
inactive: all assays above

FC(F)(F)C(F)(F)C(F)(F)N(C(F)(F)C(F)(F)C(F)(F)F)C(F)(F)C(F)(F)C(F)(F)F
inactive: all assays above

COC(=O)C1CCC(C(=O)OC)CC1 (configuration not stated)
inactive: [1] | [2] | [3] | [4] | [5] | [6] | [7] | [8] | [9] | [10] | [11] | [12] | [13] | [14] | [15] | [16] | [17] | [18] | [19]
active: [6] 20.5 µM

C=C(C)C(=O)OCCC(F)(F)C(F)(F)C(F)(F)C(F)(F)C(F)(C(F)(F)F)C(F)(F)F
active: [6] 13.8 µM
not listed: [20]
inactive: all other assays above

CC/C=C\CCOC(=O)c1ccccc1
inactive: all assays above

CCN(CC)c1ccc2c(C)cc(=O)oc2c1
active: [19] 71.9 µM
inactive: all other assays above

CCCCCCS
active: [13] 133 µM
inactive: all other assays above

FC(F)(F)C(F)(F)C(F)(F)C(F)(F)C(F)(F)C(F)(F)C(F)(F)I
active: [6] 5.59 µM
inactive: all other assays above

CN(C)Cc1ccccc1O
inactive: all assays above

CC(C)OC(=O)c1ccccc1C(=O)OC(C)C
active: [6] 27.7 µM
not listed: [20]
inactive: all other assays above

FC(F)(F)C(F)(F)C(F)(F)C(F)(F)C(F)(F)C(F)(F)C(F)(F)C(F)(F)F
inactive: all assays above
